Source: PubChem BioAssay (several laboratories)
Hits are enriched below; roughly 0.74% of the tested compounds scored in any of these assays.
p97 ATPase inh = inhibitors of human p97 ATPase, primary screen, biochemical | recombinant p97 ATPase, Kinase-Glo ATP luminescence, 3 h | inhibition, % at 8 µM | AID 1481, 2009 | 220,000 tested, 0.42% active | Transitional endoplasmic reticulum ATPase (Homo sapiens), P55072; in the data active means inhibition above about 15%;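 further: 0% = DMSO vehicle and 100% = wells lacking enzyme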
LYPLA1 inh = LYPLA1 inhibitors, primary screen, counter-screen for PME1 inhibitor project, biochemical, fluorescence polarization, FP-Rh probe ABPP | recombinant LYPLA1 | inhibition, % at 5.9 µM | 320,000 tested, 0.16% active | AID 2174, 2009;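 active means inhibition above the mean of all tested compounds plus 3 SD, set per campaign, cut at about 14% in these data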;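 further: inhibitors block serine hydrolase probe labeling of LYPLA1 so polarization falls; 0% = enzyme with DMSO and 100% = wells lacking LYPLA1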
Target sequence (O75608 whole entry, looked up): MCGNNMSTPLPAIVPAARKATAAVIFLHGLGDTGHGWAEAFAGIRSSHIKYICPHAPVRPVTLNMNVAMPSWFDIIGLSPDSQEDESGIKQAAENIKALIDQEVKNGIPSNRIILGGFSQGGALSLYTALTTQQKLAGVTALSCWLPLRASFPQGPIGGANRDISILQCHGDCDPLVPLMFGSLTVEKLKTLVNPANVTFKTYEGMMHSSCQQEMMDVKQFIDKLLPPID
Redox H2O2 prof = compounds producing H2O2 with reducing agent – biochemical, NIH compound library profiling, artefact control for MLSCN library redox annotation, primary screen. DTT-dependent redox cycling H2O2, phenol red/HRP absorbance; 100% = 100 µM peroxide control, 0% = buffer. activation, % at 10 µM. 200,000 tested, 0.03% active. AID 878, 2007;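 active means activation of at least 50% relative to the plate's high and low controls in the primary single-dose screen; inactive means activation below 50%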;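 further: compound incubated with DTT at 0.8 mM final as the reducing agent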
LYPLA2 inh = LYPLA2 inhibitors, primary screen, counter-screen for PME1 inhibitor project, biochemical, fluorescence polarization, FP-Rh probe ABPP; Acyl-protein thioesterase 2 (Homo sapiens), O95372; recombinant LYPLA2; inhibition, % at 5.9 µM; 320,000 tested, 0.38% active; AID 2177, 2009;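 active means inhibition above the screen-wide mean plus 3 SD, limit set per campaign, cut at about 26% in these data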;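 further: 0% = LYPLA2 with DMSO and 100% = wells lacking LYPLA2 enzyme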
Target sequence (O95372 whole entry, looked up): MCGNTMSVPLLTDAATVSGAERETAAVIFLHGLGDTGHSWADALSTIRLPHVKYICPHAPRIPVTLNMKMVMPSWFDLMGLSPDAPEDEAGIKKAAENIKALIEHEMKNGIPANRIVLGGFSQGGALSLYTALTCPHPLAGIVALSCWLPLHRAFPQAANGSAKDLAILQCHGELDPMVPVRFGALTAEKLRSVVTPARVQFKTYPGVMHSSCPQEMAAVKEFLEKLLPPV
LYPLA2 confirm = LYPLA2 inhibitors, retest, confirmation, counter-screen for PME1 inhibitor project, biochemical, fluorescence polarization, FP-Rh probe ABPP | shares compounds with LYPLA2 inh | recombinant LYPLA2 | inhibition, % at 5.9 µM | 1,100 tested, 72% active | AID 2232, 2010;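 active means mean inhibition across replicates above the hit cutoff set in the primary screen, cut at about 26% in these data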;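 further: blocked labeling of the enzyme by serine hydrolase FP-Rh probe lowers polarization; 0% = enzyme with DMSO and 100% = wells lacking LYPLA2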
LYPLA2 ABPP = LYPLA2 inhibitors in proteome, late-stage follow-up, gel-based competitive ABPP, fluorescence, assay provider. shares compounds with LYPLA2 inh. rhLYPLA2 in mouse brain proteome, gel ABPP FP-Rh. inhibition, % at 20 µM. 150 tested, 30% active. AID 652029, 2013;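 active means inhibition of LYPLA2 enzyme probe labeling above about 50%, limit read from the data; inactive means inhibition below that limit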;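 further: loss of FP-Rh probe labeling of the LYPLA2 gel band measured as band density; 0% = DMSO only control band and 100% = blank gel background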
Numbers without * were called inactive.

`COc1ccc(CC(=O)Nc2cccc(-c3nnc(-c4cccc(C)c4)o3)c2)cc1OC` gave p97 ATPase inh -1.2, LYPLA1 inh -36.5, Redox H2O2 prof 2.4 and LYPLA2 inh -52.0.
COc1ccc(S(=O)(=O)NCc2ccc(C(=O)N3CCc4ccccc4C3)cc2)cc1 was read as p97 ATPase inh -8.6, LYPLA1 inh 3.8, Redox H2O2 prof -0.4, LYPLA2 inh 47.8*, LYPLA2 confirm 56.9* and LYPLA2 ABPP 28.0.
`O=C(CCNS(=O)(=O)c1cccs1)N1CCN(c2cccc(Cl)c2)CC1` gave LYPLA1 inh -1.2 and LYPLA2 inh 9.4.
For COc1cccc(C(=O)NC(=S)N2CCN(c3ccc(C(F)(F)F)cc3[N+](=O)[O-])CC2)c1 the results were p97 ATPase inh -2.5, LYPLA1 inh 3.3, Redox H2O2 prof -0.5, LYPLA2 inh 65.1*, LYPLA2 confirm 51.8* and LYPLA2 ABPP 13.0.
Screening COc1ccc(N2CCN(C(=O)c3ccc(-c4ccccc4)cc3)CC2)cc1 returned LYPLA1 inh 1.2, LYPLA2 inh 34.3* and LYPLA2 confirm 34.8*.
Screening CCc1cc(C(=O)N2CCCC(N3CCN(c4cccc(C(F)(F)F)c4)CC3)C2)n(C)n1 (centres undefined) returned LYPLA1 inh 11.3, LYPLA2 inh 81.3*, LYPLA2 confirm 74.2* and LYPLA2 ABPP 43.0.
`Cc1cnc(C(=O)N2CCCC(N3CCN(c4cccc(C(F)(F)F)c4)CC3)C2)cn1` (centres undefined) gave LYPLA1 inh 1.6, LYPLA2 inh 25.9* and LYPLA2 confirm 25.6.
For N#Cc1cnn2c3c(cnc12)C(=O)N1CCc2ccccc2C1C3 (centres undefined) the results were p97 ATPase inh 3.5, LYPLA1 inh 9.7, Redox H2O2 prof -0.3, LYPLA2 inh 42.4* and LYPLA2 confirm 44.1*.
For CCOc1ccccc1C(=O)Nc1cc(OC)ccc1OC the results were p97 ATPase inh 3.2, LYPLA1 inh -2.5, Redox H2O2 prof -0.7 and LYPLA2 inh 3.5.
O=C(c1ccncc1)N1CCCC(N2CCN(c3cccc(C(F)(F)F)c3)CC2)C1 (centres undefined) was read as LYPLA1 inh -1.6, LYPLA2 inh 26.4* and LYPLA2 confirm 42.6*.
`CCN1C(=O)CC(C(=O)Nc2ccc(F)cc2)SC1=Nc1cccc(OC)c1` (centres undefined) gave p97 ATPase inh -5.8, LYPLA1 inh 2.2, Redox H2O2 prof -2.5, LYPLA2 inh 29.0* and LYPLA2 confirm 7.7.
Cc1cc(NC(=O)CSc2nc(=O)n(CCCN(C)C)c3c2CCCC3)no1 was read as LYPLA1 inh -3.7 and LYPLA2 inh 3.8.
CSCCC(=O)N1CCCC(N2CCN(c3cccc(C(F)(F)F)c3)CC2)C1 (centres undefined) was read as LYPLA1 inh 2.3, LYPLA2 inh 53.3*, LYPLA2 confirm 58.8* and LYPLA2 ABPP 49.0.
Screening COc1ccc(CC(=O)Nc2cccc(-c3nnc(-c4ccc(C)cc4)o3)c2)cc1OC returned p97 ATPase inh 2.8, LYPLA1 inh -3.1, Redox H2O2 prof 0.6, LYPLA2 inh 30.7* and LYPLA2 confirm 13.0.
For COc1ccc(N2CCN(C(=O)c3ccc(CNc4c(N5CCOCC5)c(=O)c4=O)cc3)CC2)cc1 the results were p97 ATPase inh 2.6, LYPLA1 inh 1.4, Redox H2O2 prof -2.4, LYPLA2 inh 51.5*, LYPLA2 confirm 58.0* and LYPLA2 ABPP 35.0.
For CC(C)(C)c1ccc(N2C(=O)CSC2c2cccnc2)cc1 (centres undefined) the results were p97 ATPase inh -1.0, LYPLA1 inh -3.9 and LYPLA2 inh -0.7.
`Cc1ccc(S(=O)(=O)CCC(=O)OCC(=O)c2cc(C)ccc2C)cc1` gave LYPLA1 inh -1.9 and LYPLA2 inh 0.8.
For Cc1ccccc1C1=NC(C(F)(F)F)(C(F)(F)F)c2c(n(C)c(=O)n(C)c2=O)N1 the results were p97 ATPase inh -4.9, LYPLA1 inh -2.4, Redox H2O2 prof 0.2 and LYPLA2 inh 5.5.
`CCCC(=O)Nc1ccc(N2CCN(C(=O)c3cc4ccccc4o3)CC2)cc1` gave LYPLA1 inh 10.0, LYPLA2 inh 45.1* and LYPLA2 confirm 49.6*.
For CCc1cccc2c(C(=S)N3CCCC3)c[nH]c12 the results were p97 ATPase inh 4.8, LYPLA1 inh 3.5, Redox H2O2 prof -0.5 and LYPLA2 inh 0.8.
COc1ccc(CNC(=O)CCCn2nc(C)c3c(C)n(-c4ccccc4)nc3c2=O)cc1 was read as LYPLA1 inh 3.7 and LYPLA2 inh 0.7.
For Cc1cc(C)n(Cc2ccc(C(=O)N/N=C/c3ccc(-c4ccc([N+](=O)[O-])cc4)o3)o2)n1 the results were LYPLA1 inh 4.5, LYPLA2 inh 27.7* and LYPLA2 confirm 27.0*.
`CCn1cc(C(=O)N2CCCC(N3CCN(c4cccc(C(F)(F)F)c4)CC3)C2)cn1` (centres undefined) gave LYPLA1 inh 5.8, LYPLA2 inh 31.7* and LYPLA2 confirm 21.6.
Screening CCOC(=O)CC(NS(=O)(=O)c1ccc2[nH]c(=O)sc2c1)c1ccc(C)cc1 (centres undefined) returned LYPLA1 inh -2.5 and LYPLA2 inh 6.6.
For CC(=O)Nc1ccccc1-c1ccc(C)o1 the results were p97 ATPase inh -5.1, LYPLA1 inh -2.3, Redox H2O2 prof 0.0 and LYPLA2 inh 4.3.
CCOC(=O)/C(C(N)=NCCCO)=C(/O)c1ccccc1 was read as p97 ATPase inh 0.3, LYPLA1 inh -3.3, Redox H2O2 prof 3.2 and LYPLA2 inh -2.7.
Nc1nnc(-c2ccco2)s1 was read as p97 ATPase inh -4.7, LYPLA1 inh -0.1, Redox H2O2 prof -5.9 and LYPLA2 inh -1.9.
CCCn1c(C)cc(C(=O)COc2ccc(C)nc2[N+](=O)[O-])c1C was read as p97 ATPase inh 2.0, LYPLA1 inh -4.0, Redox H2O2 prof 0.3, LYPLA2 inh 29.6* and LYPLA2 confirm 20.9.
